# Assay results taken from ChEMBL document CHEMBL3988442, “University of Dundee, Small-Polar-MMV Screening Library” (2021).
# Biological target: Shiga toxin 2 (Escherichia coli O157:H7) (UniProt P09385+P09386)
# Experiment: E. coli 0.157:H7 Shiga Toxin SOP - stx2 screening assay
# Format: functional
# Parameters: scale not given: direction of the effect not stated beside the values
# Details: 30 µM
row,Compound,Percent Effect [%]
1,Cn1ccnc1CNC1CCCN(Cc2noc(C3CC3)n2)C1 (stereo not given),-13.4
2,O=C(Cc1ccc(O)c(Cl)c1)N1CCCCC1CCn1cccn1 (stereo not given),-11.4
3,O=C(Cn1cnnn1)N1CCCCC1Cn1cccn1 (stereo not given),9.78
4,CC(C)NC(=O)N1CCC2(C1)CN(c1ccsc1)C(=O)CN2C (stereo not given),-17.6
5,COc1cccc(OCC2CCCN(C(C)=O)C2)c1 (stereo not given),-11
6,CCc1nnc2n1CCN(C(=O)c1csc(-c3cnn(C)c3)n1)C2,-15.8
7,COCCN1C[C@@H]2CN(Cc3ccsc3)CCC[C@]2(C(=O)O)C1,-14.2
8,CN(Cc1ccco1)Cc1ccccc1CNC(=O)c1ccncc1,12.1
9,CC(=O)N1CCCN(C(=O)NCc2cc[nH]n2)CC1,-9.44
10,Cc1noc2ncc(C(=O)N(CC3CCOC3)C3CC3)cc12 (stereo not given),24.4
11,Cn1nc(C2CCCN(C(=O)CO)C2)cc1O (stereo not given),10.4
12,COCc1cn([C@@H]2c3ccccc3C3(CCNCC3)[C@H]2O)nn1,8.95
13,CCCNC(=O)CNc1cc(C(=O)N2CCSCC2)ccc1C,-9.17
14,Cc1cnc2n(c1=O)CC(C(=O)Nc1cccc3cccnc13)CS2 (stereo not given),23.5
15,CC(NC1CCN(CCS(C)(=O)=O)CC1)c1ccc(Cl)cc1 (stereo not given),-1.87
16,c1cnc(N2CCC3(CC2)CN(CC2CC2)c2ccccc23)nc1,-25
17,O=C(c1ccccn1)N1C[C@@H]2CC[C@H](C1)N(C(=O)CCc1ccsc1)C2,-55.7
18,CC(C)N1CCC(Cc2cc(-c3ccccc3C(=O)O)ncn2)CC1,8.23
19,Cc1cnn(CC(C)NCc2ccc(OCc3ccncc3)cc2)c1 (stereo not given),-25.9
20,CN(C)C(=O)COCc1cncc2c1CCN(Cc1cnn(C)c1)C2,-43
